Assay results from PubChem BioAssay AID651820 (National Center for Advancing Translational Sciences (NCATS), 2012).
The campaign covered roughly 340,000 compounds. About 12,000 (3.5%) were called active. About 18% were inconclusive and are not listed. Many of the other results were omitted from the sample, so actives are more common in it than they were. A number with no mark means an inactive call. Calls follow the shape of the dose curve; as a rule, active = well fitted inhibition curve with a large enough effect; inconclusive = small, poorly fitted or top-dose-only effect, or another doubt; inactive = no such curve, though single readings can be large or run the other way.

Test: qHTS Assay for Inhibitors of Hepatitis C Virus (HCV)
Conditions: Huh7.5.1 HCVcc-Cre infection, luciferase reporter, 44 h; series mostly up to 41.8 µM; activity change, negative = inhibition: at the top concentration
Procedure, shortened: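 HCVcc-Cre virus at an moi near 0.5 was added right after compound to cells cultured 4 h from seeding (1,000 cells/well). Luciferase activity was determined 44 h later, 15 min after substrate addition at RT.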
% is scaled to controls: 0 for no effect and ±100 for the full control effect; potency is read from the fitted curve at half-maximal effect.

Compound | activity change, negative = inhibition [%] | Potency
O=C(OCC(=O)N1CCN(C(=O)c2ccco2)CC1)c1ccc(Cl)c(Cl)c1 | -4.4 | –
O=C(NN=Cc1ccc(N2CCOCC2)cc1)c1cc2ccccc2cc1O | -0.628 | –
N#C/C(=C1\CCCN1)c1nc(-c2ccccc2)cs1 | – | 6.31 µM (active)
O=C(CCNS(=O)(=O)c1ccccc1)NCCCc1ccccc1 | -6.15 | –
COCCNc1nnc(SCC(=O)NNC(=O)c2ccco2)s1 | -1.76 | –
Cc1ccccc1CSCCNC(=O)c1ccc(N(C)S(=O)(=O)c2ccccc2)cc1 | – | 10 µM (active)
Cc1ccsc1C(=O)OCC(=O)NCCc1ccccc1 | -13.2 | –
CC(C)N(C(=O)CN1CCN(S(=O)(=O)c2ccc(Br)s2)CC1)C(C)C | 8.62 | –
O=C(NNS(=O)(=O)c1c(F)cc(F)c(Cl)c1F)C12CC3CC(CC(C3)C1)C2 | 6.17 | –
CSc1ccc(S(=O)(=O)NC2CCCCC2)cc1 | 15.8 | –
Cc1cccc(NC(=O)c2cccc(C(F)(F)F)c2)c1 | -13 | –
O=C(Nc1c[nH]c(=O)[nH]c1=O)OCc1ccccc1 | 6.8 | –
CC(Nc1nc(N2CCN(CCO)CC2)nc2ccccc12)c1ccccc1 (stereo not given) | -16.3 | –
O=C(NCC1(N2CCCCC2)CCCCC1)c1cccc(S(=O)(=O)Nc2ccccc2Cl)c1 | 15.5 | –
COc1ccc(CNc2nccs2)cc1 | 13.7 | –
Cc1ccc(C(CC(=O)O)Nc2nc(N3CCCCC3)nc(N3CCCCC3)n2)cc1 (stereo not given) | 13 | –
CC(C)NC(=S)N1CCN(C(c2ccccc2)c2ccccc2)CC1 | -7.24 | –
O=C(O)COc1ccc(/C=N/O)cc1Br | 14.8 | –
COc1ccc(CNc2nc3c(c(=O)[nH]c(=O)n3C)n2Cc2ccccc2)cc1 | -2.18 | –
CC1O[C@H](OC2C(COC3OC(CO)C(O)[C@H](O)C3O)OC(OC3CC[C@]4(C)C(CC[C@@]5(C)[C@@H]4C=C[C@]46OC[C@@]7(CCC(C)(C)C[C@H]74)C(O)C[C@@]56C)C3(C)C)C(O)C2O)C(O)C(O)C1O (stereo not given in full) | 3.93 | –
CCOC(=O)N1CCN(C(=O)c2ccc3c(c2)N(Cc2ccc(C)cc2)CCS3)CC1 | – | 12.6 µM (active)
CC(C)(C)OC(=O)C[C@@H]1C/C=C\C[C@@H](CC(=O)N(CCO)Cc2ccccc2)C(=O)N[C@H](Cc2ccccc2)COC1=O | 14.1 | –
CCN(CC)S(=O)(=O)c1ccc(CNC(=O)CN2C(=O)NC3(CCc4ccccc43)C2=O)cc1 (stereo not given) | 8.18 | –
COc1ccc(-c2ccc(Nc3ccc(S(=O)(=O)N4CCCC4)cc3)nn2)cc1OC | – | 12.6 µM (active)
CN(C)c1ccc(/C=N\S(=O)(=O)c2ccccc2)cc1 | 0.89 | –
N=c1c2c(-c3ccccc3)c(-c3ccccc3)oc2ncn1Cc1ccco1 | – | 6.31 µM (active)
O=C(c1ccc2c(c1)N(Cc1ccc(F)cc1)C(=O)CS2)N1CCOCC1 | 14.1 | –
COc1cc(CN2CCC(n3nccc3NC(=O)CCCc3ccccc3)CC2)ccc1O | -21 | –
COc1ccc(Cc2nc(-c3ccccn3)no2)cc1OC | 12.1 | –
Cc1csc(SCC(=O)N(c2ccccc2)C(C)C)n1 | 13.2 | –
